Most compounds without a hit are left out; they make up all but 1.7% or so of the library.
MazEF act: activators of E. coli MazEF toxin-antitoxin RNase, primary screen, biochemical, fluorescence, uHTS | FAM/BHQ RNA-DNA oligo cleavage fluorescence, 5 h | activation, % at 20 µM | actives 0.32% (n = 350,000) | AID 504720, 2011; in the data active = activation above about 50%
Target sequence (P0AE70 whole entry, looked up): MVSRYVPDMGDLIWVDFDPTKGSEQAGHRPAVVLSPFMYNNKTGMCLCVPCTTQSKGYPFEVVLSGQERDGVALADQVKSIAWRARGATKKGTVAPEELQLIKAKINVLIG
BJeLR lethal: MLPCN primary cell-based screen for lethality selective to Ras in HRASV12 cells. BJeLR (HRASV12) viability, CellTiter-Glo ATP luminescence, 48 h. AID 1554, 2009. inhibition, % (test concentration not listed). actives 0.17% (n = 300,000); in the data active = inhibition above about 50%
SARS 3CLpro inh: SARS-CoV 3CLpro protease inhibitors, primary screen, biochemical, quenched FRET; actives 0.14% (n = 290,000); recombinant SARS-CoV 3CLpro, quenched FRET peptide cleavage; Replicase polyprotein 1ab (Severe acute respiratory syndrome coronavirus), P0C6X7; AID 1706, 2009; inhibition, % at 6 µM; in the data active = inhibition above about 12%
VHR inh abs: VHR1 phosphatase inhibitors, primary screen, biochemical, absorbance, uHTS; recombinant VHR phosphatase, pNPP absorbance; inhibition, % at 13.3 µM; actives 0.52% (n = 290,000); in the data active = inhibition above about 50%
Target sequence (P51452 whole entry, looked up): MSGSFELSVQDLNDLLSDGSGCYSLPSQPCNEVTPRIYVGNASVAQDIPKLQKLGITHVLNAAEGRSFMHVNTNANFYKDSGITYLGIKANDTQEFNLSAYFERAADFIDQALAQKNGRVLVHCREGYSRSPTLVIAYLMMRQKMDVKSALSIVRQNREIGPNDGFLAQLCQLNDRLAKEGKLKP
PfHsp40 rescue: rescue of yeast from PfHsp40 toxicity, primary screen, S. cerevisiae, ATP luminescence. AID 504582, 2011. S. cerevisiae expressing PfHsp40, growth rescue. growth rescue, % at 12.5 µM. actives 0.68% (n = 340,000); in the data active = growth rescue above about 28%, passing the limit was not always enough;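 note: yeast W303a lacking pdr1 and pdr3 grown in galactose medium; growth measured after three days at 30 °C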
Vc quorum ag: inducers of Vibrio cholerae quorum light production without autoinducers, primary screen, BH1578 luxS cqsA deficient, single point; V. cholerae BH1578 lux reporter, luminescence, 6 h; actives 0.16% (n = 350,000); activation, % at 18.7 µM; AID 588436, 2011; in the data active = activation mostly above about 9.7%, no sharp cut-off
Numbers stand for hits; n = inactive; u = inconclusive; x = no result given.

SMILES	MazEF act	BJeLR lethal	SARS 3CLpro inh	VHR inh abs	PfHsp40 rescue	Vc quorum ag
CC(C)C1/C(=N/O)CC(c2ccccc2)NC1c1ccccc1 (configuration not stated)	n	n	n	n	49	n
NC(=O)c1cc(-c2ccccc2)sc1NC(=O)Cc1ccc(S(=O)(=O)N2CCOCC2)s1	n	n	19	n	n	n
C#CCOCCOCCOCCNc1nc(N2CCN(C(=O)C([C@@H](C)O)n3cc([C@@H](N)CCCCN)nn3)CC2)nc(N2CCN(C(=O)[C@H](CCCN=C(N)N)n3cc(C(N)[C@@H](C)CC)nn3)CC2)n1 (some centres not stated)	n	x	x	x	n	n
N#C/C(=C/c1ccc(-c2ccc(S(N)(=O)=O)cc2)o1)C(=O)Nc1ccccc1	101	n	n	n	n	n
Cc1ccc(C(=O)NCC(=O)OCc2cccc(Br)c2)cc1	n	n	x	x	n	n
COc1ccc(-c2sc3ccccc3c2C#Cc2cncn2C)cc1	n	x	x	x	414	n
CCCCCCCCCC(=O)N[C@H](CN1CCOCC1)[C@H](O)c1ccccc1	n	n	x	x	n	n
CCCNC(=O)C1(C)CCCN(C(=O)c2ccc(F)c(Cl)c2)C1 (configuration not stated)	x	x	x	x	x	n
COc1ccc(C)cc1N=Nc1ccc(O)c2ncccc12	n	n	n	n	n	n
O=c1c2ccccc2nc(/C=C/c2ccc([N+](=O)[O-])o2)n1CCCO	n	51.8	n	n	n	x
O=C1N=C(N2CCOCC2)S/C1=C\c1ccc(-c2ccccc2Cl)o1	61	n	n	n	n	n
Cc1cc(NC(=O)/C(C#N)=C/c2ccc(-c3ccc(SC(F)F)cc3)o2)n(-c2ccccc2)n1	405	n	n	n	n	n
COc1ccc(-c2cc(NC(C)=O)c3ncc(-c4ccc(F)cc4)n3c2)cc1OC	x	x	x	x	x	n
COc1cccc(C2CC(c3cccs3)=NN2C(=O)CSC2=NN3CCCC(=O)N=C3S2)c1OC (configuration not stated)	n	n	n	53	n	n
CCOC(=O)c1cc(C)sc1N1C(=O)C2C3C=CC(C3)C2C1=O (configuration not stated)	n	n	n	n	n	30.1
Cc1ccccc1-c1n[nH]nc1C1=CC(=O)CC(C)(C)C1	n	x	x	x	x	n
O=C(O)c1ccc(N=Cc2c(O)ccc3ccccc23)cc1	n	n	n	n	n	n
CCCCn1ccnc1C	n	n	n	58.2	n	n
COc1ccc(Br)cc1CNC(=O)Cn1nc(C)n2cccc2c1=O	n	n	n	56.3	n	n
Cc1ccc(S(=O)(=O)NCc2ccccc2)cc1C(=O)NCC1CCCO1 (configuration not stated)	n	n	x	x	n	n
COc1ccc2sc(-c3ccccc3OC)c(C#Cc3cncn3C)c2c1	n	x	x	x	n	n
Cc1onc(-c2ccccc2)c1C(=O)NC(=S)NNC(=O)c1ccncc1	n	n	n	n	n	n
Cc1c(N2C(=O)C3C4C=CC(C4)C3C2=O)c(=O)n(-c2ccccc2)n1C (configuration not stated)	n	n	n	n	n	n
COc1ccc(/C=N/NC(=O)c2cc(C(C)(C)C)[nH]n2)cc1COc1ccc(F)cc1F	n	n	n	n	n	n
CCOc1cc(CN2CCCCCC2)ccc1OC	n	n	n	57.0	n	n
SMILES	MazEF act	BJeLR lethal	SARS 3CLpro inh	VHR inh abs	PfHsp40 rescue	Vc quorum ag
CCCCn1c(=O)[nH]c(=O)c2c1nc(-c1ccccc1OC(F)F)n2C	n	n	n	n	n	n
O=c1c2ccccc2cnn1-c1nc2ccccc2[nH]1	n	82	n	n	n	n
O=S(=O)(c1cccc(-c2csc(-c3ccccc3)n2)c1)N1CCOCC1	n	n	n	n	n	n
N#CCSc1ccccc1NC(=O)COC(=O)Cc1c[nH]c2ccccc12	n	x	x	x	n	n
O=C(O)c1ccc(C(=O)Nc2cccc3ccccc23)c(C(=O)O)c1	n	n	n	n	u	224.8
CC(=O)c1ccc(NC(=O)COc2ccccc2C(=O)Nc2ccc(C)cn2)cc1	n	n	n	n	n	n
CCN(Cc1nc2cc(Cl)ccc2c(=O)[nH]1)C(=O)c1ccc(C)c(NC(=O)c2ccco2)c1	n	x	x	x	n	n
CCCCNC(=O)C1(C)CCCCN1C(=O)c1cccs1 (configuration not stated)	x	x	x	x	x	n
Cc1ccc(-c2nnc(SCC(=O)Nc3ccccc3F)o2)cc1	n	56	n	n	n	n
CCCCCOc1ccc(C(=O)Nc2ccc(S(=O)(=O)Nc3cc(C)on3)cc2)cc1	n	n	n	n	n	n
COc1ccc(C(=O)NC(=S)NNC(=O)c2c(-c3ccccc3)noc2C)cc1OC	n	n	n	n	30.5	n
CCN(CC)c1ccc(NC(=O)CN(C)Cc2cccs2)cc1	n	n	n	53	n	n
Cc1ccc(S(=O)(=O)Nc2ccc(O)c3cccnc23)cc1	n	n	n	n	n	n
NNC(=O)c1ccccc1OCCOc1ccccc1	n	n	n	54.8	n	n
COc1cccc(/C=c2\s/c(=C/C(=O)c3ccc(C)cc3)[nH]c2=O)c1OC	n	n	n	n	n	n
COc1cc2c(cc1OC)CN(C(=O)c1ccc([N+](=O)[O-])o1)CC2	n	n	n	n	63	n
N#C/C(N=Nc1ccccc1O)=N\Nc1ccccc1O	n	56.0	x	x	u	n
C[C@@]12C(=O)N(Cc3ccc(Cl)cc3)CC(=O)N1[C@H]1c3ccccc3OC[C@@H]1[C@@H]2c1ccccc1	n	x	x	x	n	n
Oc1c(Br)cc(Br)cc1/C=N/NC(=S)N[C@H]1CC2C=CC1C2 (some centres not stated)	n	n	n	n	78.4	n
Cc1oc(-c2ccccc2F)nc1CS(=O)(=O)CC(=O)NCCN1CCCC1	n	n	n	53	n	n
O=C(NCc1ccco1)c1ccc(Cl)c(S(=O)(=O)N2CCc3ccccc32)c1	n	n	n	56	n	n
CN(C)CCOC(=O)C12CC3(C)CC(C)(CC(C)(C3)C1)C2	n	n	n	52	n	n
O=c1c2cc(F)ccc2sn1-c1ccc(F)cc1	n	x	x	x	76.4	n
Cn1cccc1/C=C1\SC(=Nc2ccc(O)cc2)NC1=O	n	62.3	n	n	n	n
OCCCCC#Cc1c(-c2ccsc2)sc2ccccc12	n	n	n	n	u	n
COc1ccc(C)cc1Nc1n[n+](-c2ccccc2)c(-c2cc([N+](=O)[O-])cc(OC)c2O)s1	445	n	n	n	n	n
CCn1c(SCC(=O)Nc2ccc(C(=O)OC)cc2)nnc1-c1cccs1	n	x	n	n	n	n
